# Test results reported in the supplement of paper PMC8975748.
# Where a name gives a salt, the structure may show the parent alone. ± gives the standard deviation of the averaged measurements.
# Tested on: Saccharomyces cerevisiae BY4741 SeMeCo community
# Assay: mean cell size (pixel area) (pixels); higher = larger cells
# Conditions: 10 µM; 24 h; SM minimal medium
# Procedure, shortened: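 Harmony analysis of automated confocal images of paraformaldehyde-fixed yeast gave the mean cell pixel area per well. The yeast was a Saccharomyces cerevisiae BY4741 community carrying four plasmids, each with a fluorescent marker and each complementing one auxotrophy, incubated for 24 h in SM medium containing drug at a final 10 µM in 384-well plates. Results are averaged over 3 replicates. Same SeMeCo high-content imaging drug screen: Selleck FDA-approved drugs at 10 µM, 24 h in SM medium, 384-well plates, 3 replicates.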
row,Compound,mean cell size
1,CCCCOc1cc(C(=O)NCCN(CC)CC)c2ccccc2n1 [Dibucaine HCl],12.3 ± 0.24
2,Clc1ccc(CSC(Cn2ccnc2)c2ccc(Cl)cc2Cl)cc1 (centres undefined) [Sulconazole Nitrate],12.1 ± 0.16
3,COc1ccc(C2CNC(=O)C2)cc1OC1CCCC1 (centres undefined) [Rolipram],12.4 ± 0.3
4,C[C@]12CC[C@@H]3c4ccc(O)cc4CC[C@H]3[C@@H]1CC[C@@H]2OC(=O)CCC1CCCC1 [Estradiol Cypionate],12.4 ± 0.13
5,C[C@@H](NCCCc1cccc(C(F)(F)F)c1)c1cccc2ccccc12 [Cinacalcet HCl],12.17 ± 0.037
6,CC(C)Cc1ccc(C(C)C(=O)O)cc1 (centres undefined) [Ibuprofen Lysine],13 ± 0.042
7,O=C(Cn1cnnn1)N[C@@H]1C(=O)N2C(C(=O)O)=C(CSc3nncs3)CS[C@H]12 [Ceftezole sodium],12.31 ± 0.087
8,CC[N+](C)(C)c1cccc(O)c1 [Edrophonium chloride],12.28 ± 0.12
9,Nc1ccc(S(N)(=O)=O)cc1 [Sulfanilamide],12.4 ± 0.23
10,CCCN(CCC)CCc1cccc2c1CC(=O)N2 [Ropinirole HCl],12.4 ± 0.22
11,CN1CCCN=C1/C=C/c1cccs1 [Pyrantel Pamoate],12.8 ± 0.19
12,CN(C)CCC[C@@]1(c2ccc(F)cc2)OCc2cc(C#N)ccc21 [Escitalopram Oxalate],12.4 ± 0.18
13,CCCCCC(=O)O[C@]1(C(C)=O)CC[C@H]2[C@@H]3CCC4=CC(=O)CC[C@]4(C)[C@H]3CC[C@@]21C [Hydroxyprogesterone caproate],12.47 ± 0.039
14,C[C@]12CCC(=O)C=C1[C@@H]1C[C@@H]1[C@H]1[C@@H]3[C@@H]4C[C@@H]4[C@@]4(CCC(=O)O4)[C@@]3(C)CC[C@@H]12 [Drospirenone],12.53 ± 0.089
